Among all 69,000 compounds or so, about 8,600 (12%) showed an effect of 50% or more. The sample holds strong results, similar compounds and a random draw of the others, so the mix is not that of the screen.
Each compound was assayed on Plasmodium berghei (assay: Screen against P. berghei liver stage (PbLuc), transformed with Luciferase, at 10uM). Details: tested at 10 uM.
Type: functional, HepG2

SMILES | INHIBITION [%]
Cc1cc(C)n(-c2nc(C(=O)NCCS(=O)(=O)N3CCCCC3)cs2)n1 | 0.696
Cc1cccc(C2(CNC(=O)c3ccnc(N(C)C)c3)CCOCC2)c1 | 13.5
NC1(c2nc(-c3ccccc3)cc(=O)[nH]2)CCCCC1 | -10.1
Cc1cc(C(=O)NC2CCc3c(ccc(=O)n3CC3CC3)C2)no1 (centres undefined) | 36.5
Cc1noc2ncc(C(=O)N3CCCC(n4cccn4)C3)cc12 (centres undefined) | 27.8
CCCN1CCc2[nH]cnc2C12CCN(C(=O)Cn1ccnc1C)CC2 | 57
Fc1ccccc1OC1CCN(CCn2cc3ccccc3n2)CC1 | 89.3
COc1ccc(C)cc1C(C)NC(=O)CCn1cncn1 (centres undefined) | 19.2
CC(C)C1Nc2ccccc2C(=O)N1CC(=O)Nc1nc2c(s1)CCC2 (centres undefined) | 16.5
CCNC(=O)C(C)NC(=O)c1cnc(-c2ccc(C)cc2C)s1 (centres undefined) | 50.5
COc1cccc2c(=O)n(Cc3nc(C)cc(O)n3)cnc12 | 1.56
O=C(C1CC1)N(CCc1ccccc1)C1CCOC1 (centres undefined) | -28.6
COc1cccc(-c2ncc(CN3CC[C@H](CO)[C@@H](O)C3)s2)c1 | 15.7
CC(C)c1ccc(S(=O)(=O)N2CCCC3(CCCN3S(C)(=O)=O)C2)cc1 (centres undefined) | -3.33
Cn1ncc2ccc(C3CCCN(C(=O)Cc4cccs4)C3)nc21 (centres undefined) | 58.5
Cc1nn2cccnc2c1C(=O)N1CCCC(n2ccnc2C)C1 (centres undefined) | 2.3
Cc1cccc2nc(-c3nc4c([nH]3)CCCNC4=O)cn12 | -176
Cc1cc(C(=O)NCc2ccc(F)cc2)c2c(C3CCCN3)noc2n1 (centres undefined) | 31.7
CC1=Nc2c(c(O)nn2C(C)C)C(c2cccnc2)S1 (centres undefined) | -3.19
CC(=O)N(Cc1ccoc1)C1CCCCC1 | -29.5
O=C(Nc1ccccc1)N1CC(C(=O)N2CCCC2)C2(CCOCC2)C1 (centres undefined) | -9.71
Cc1ccncc1C(=O)N1C[C@H]2CN(CC3CCC3)C[C@@]2(C(=O)O)C1 | 42.3

SMILES | INHIBITION [%]
Cc1ccc(CN2CCc3c(CN(C)C)n[nH]c3C2)s1 | 13.7
COc1ccc(C(O)CN2CC(n3cc(C)cn3)C2)cc1 (centres undefined) | 57.2
CC(=O)Nc1nc(C(=O)NCc2ccc(N3CCCC3)nc2)cs1 | 13.3
CC(C)c1nccn1C1CCCN(C(=O)C2=NN(C)C(=O)CC2)C1 (centres undefined) | 14.4
O=C(c1cncnc1)N1Cc2ccccc2OC2(CCOCC2)C1 | -33.4
CN1C[C@H]2CNC[C@@]2(C(=O)N2CCN(c3ncccc3C#N)CC2)C1 | 48.1
CCc1nc(CN(C)C(=O)C2CC(=O)N(c3cccc(O)c3)C2)no1 (centres undefined) | 10.3
Cc1ncsc1CCN(C)Cc1ccc(CO)o1 | 57.6
COc1cccc(OCC(=O)NS(=O)(=O)c2cccnc2)c1 | -19.05
CCn1nc(C)c(CCNC(=O)C2CCCN(CC(N)=O)C2)c1C (centres undefined) | 18.8
Cn1cc(Nc2cccc(C(=O)N(CC(N)=O)C3CCCC3)c2)cn1 | 82.2
Cc1ncoc1C(=O)N1C[C@H]2CCC[C@@]2(COCc2cccnc2)C1 | 60.1
CN(C)Cc1cnc(C2CCN(C(=O)c3cccc(F)c3)C2)[nH]1 (centres undefined) | 41.7
Cc1cnn(CC2CCCN2C(=O)c2sccc2-n2cnnn2)c1 (centres undefined) | -29.1
CN(C)c1ccc(NC(=O)C2CN(Cc3ccccc3)CCO2)cn1 (centres undefined) | 52.6
COc1nn(C)c2c1CCCN(C(=O)c1cnccn1)C2 | 18.6
Cc1ccc(-c2cc(C3=NC(=CN4CCN(C)CC4)NO3)[nH]n2)cc1 | 41.8
NS(=O)(=O)CCCNC(=O)c1cnc(-c2ccsc2)s1 | 41.4
CN1CCCC1c1cccc(Cc2ccccc2F)n1 (centres undefined) | 76.2
COc1ccc(-c2c(C)nn3c(=N)c(C#N)n[nH]c23)cc1OC | 85
CCCc1cncnc1N1CCC2(CCC(=O)N(CCCO)C2)CC1 | -43.8
CCN(Cc1ccco1)C(C)c1nc(C)no1 (centres undefined) | -97.2

SMILES | INHIBITION [%]
Cc1ccccc1C(=O)N1CCCn2nnc(Cn3cccn3)c2C1 | -16.9
CCS(=O)(=O)N1CCC2(CCC(N3CCCC3)c3ccccc32)CC1 (centres undefined) | 23.1
CC(=O)N1CCCN(Cc2ccon2)c2ccccc21 | 32.3
CN(C)CC1(O)CCCN(c2ccnc3c(C(F)(F)F)cccc23)C1 (centres undefined) | 7.24
OCc1cn(Cc2cccc(C(F)(F)F)c2)nn1 | -5.1
CN(Cc1ccsc1)C(=O)Nc1ccc(N2CCCC2)nc1 | 15.3
O=C(NC1CC1)[C@@H]1C[C@@H]2CCN(Cc3ccccc3)C[C@@H]2O1 | 47.4
Cc1cccc(CN2C(=O)CCC23CCN(Cc2cccn2C)CC3)n1 | 24.9
COc1ccc(-c2nc(CN3CC(n4cccn4)C3)no2)cc1 | 25.8
CCN(CC)C(=O)COc1nc(C(C)C)no1 | 53.1
CCS(=O)(=O)N1CCN(C(C)c2ccccc2OC)CC1 (centres undefined) | 13.5
Cc1cnc(NC2CCN(CC(=O)Nc3ccccc3)CC2)nc1C | 14.8
Cc1nc(CN2C(=O)COC3(CCN(C)CC3)C2C)cs1 (centres undefined) | 8.03
COCC1COCCC12CCN(S(=O)(=O)c1ccccc1)CC2 (centres undefined) | -27.1
Nc1ncnc2c1ncn2[C@H]1CCN(Cc2ccsc2)CC[C@@H]1O | 17.4
Cc1nccn1CCN(C)C(=O)c1cn(CC2CCCCC2)nn1 | 41.8
CC(C)Cc1cc(CNC(=O)c2cccc3c2OCC3)no1 | 52.6
CCCN(Cc1cnn(C)c1)S(=O)(=O)c1ccc(F)c(C#N)c1 | -32.4
Cc1nc(Nc2cnccn2)cc(C2CN(C(C)C)C2)n1 | -21.4
COCCC(=O)N1CCC2(COCc3cnc(N4CCOCC4)nc32)C1 (centres undefined) | 34.7
CSCCC(NC(N)=O)C(=O)NCc1cnn(-c2ccccc2)c1 (centres undefined) | 29.8
Fc1ccc(N2CCOC(Cc3cccnc3)C2)cc1 (centres undefined) | 7.52

SMILES | INHIBITION [%]
CCC(CN1CCCC1)NC(=O)C1(c2cccc(F)c2)CC1 (centres undefined) | 53.65
c1ccc(Cc2noc(CN3CCc4c(ncn4C4CC4)C3)n2)cc1 | 0.411
CCC(=O)N1CCN(S(=O)(=O)c2cccc(F)c2)[C@H]2CS(=O)(=O)C[C@H]21 | 32.2
C[C@@H]1CN(C(=O)c2cccn2C)C[C@]12CCN(c1ccsc1)C2=O | 8.93
CN(Cc1cnn(C)c1)C(=O)CCS(=O)(=O)c1ccc2c(c1)OCCO2 | 38
Cn1ccc2c(C(=O)N3CC[C@@]4(O)CCCC[C@H]4C3)cccc21 | 1.62
CC(C)(C)CC(NC(=O)N1CCS(=O)(=O)CC1)C(F)(F)F (centres undefined) | -47.8
CCCC1(CO)CCCN(C(=O)CN2CCN(CC)CC2)C1 (centres undefined) | 17.4
CC(NC(=O)CN1CCN(c2ccncc2Cl)CC1)c1ccco1 (centres undefined) | 71.3
COc1cc(C(=O)NC(C)(C)CN2CCN(C)CC2)c2ccccc2n1 | 28.05
CC(C)(C)c1nc(NS(=O)(=O)c2ccccc2F)no1 | 82.2
CCNC(=O)C1CCN(c2cc(CC)nc3ccnn23)C1 (centres undefined) | 52.2
CCNC(=O)N1CCc2ccc(NC(=O)NCCOCC)cc21 | -26.8
Cn1ccnc1CN1CCN2C[C@H](OCc3ccccc3)C[C@H]2C1 | -25.2
Cc1cc(C)cc(NC(=O)CC2CN(Cc3ccccc3)CCO2)c1 (centres undefined) | -10.9
Cc1ccccc1CN(C)C(=O)CN1CCCC(Cn2cncn2)C1 (centres undefined) | -51.5
COCc1ncn2c1CN(S(=O)(=O)c1cccc(F)c1)CC2 | -58.3
Cc1cc(C)cc(N2CCN(Cc3cccc(CCN)c3)CC2=O)c1 | 2.18
O=C(C1CCOC1)N1Cc2ccccc2OC2(CCOCC2)C1 (centres undefined) | 12.8
CC(C)CC(=O)N[C@H](C)c1c(-c2ccc(Cl)cc2)noc1C(=O)O | 7.5
Cc1cccc(N(CCC(N)=O)C(=O)c2cnccn2)c1 | 12.9
OCCC1CN(c2ncnc3[nH]cnc23)CCN1Cc1cccs1 (centres undefined) | 53.7

SMILES | INHIBITION [%]
O=C(NCCN1CCOCC1)c1ccc(-c2ccccc2)[nH]c1=O | -14.1
Nc1nccnc1C1CN(C(=O)c2ccc3c(c2)OCO3)CCO1 (centres undefined) | 11.1
CCNc1c(NC(=O)C2CC2)c(=O)oc2ccccc12 | -21.9
Cc1nccc(N2CCCC(C)(c3[nH]ncc3C(N)=O)C2)n1 (centres undefined) | -7.66
Cc1c(CNC2CCN(c3ccccc3OC(F)F)C2)cnn1C (centres undefined) | 5.64
N#CCCCn1cnc2c(F)cc(Br)cc2c1=O | 46.4
Cc1ccsc1C(=O)NC(C)c1ccc2c(c1)CCC(=O)N2 (centres undefined) | 11.7
COc1ccccc1NC(=O)N1CCCC1c1ccco1 (centres undefined) | 1.45
Cc1nc(NC2CCCC2)c2c(n1)c(C)nn2C | 41.5
COc1ccc(C(=O)N2CCC(Nc3ccc(C)nn3)CC2)cc1 | 42
Cc1ncnc2c1CCN(Cc1nccs1)CC2 | 8.85
COCc1cccc(S(=O)(=O)NCc2cnn(C)c2C)c1 | -25.8
CC(=O)N1N=C(c2ccccc2)OC1C(=O)NCCc1ccc(Cl)cc1 (centres undefined) | -53.7
CN1CC[C@H]2[C@H](C[C@@H](CN3CCCC3)N2c2nccs2)C1 | 34.5
Cc1ccc2cc(C(=O)N3CCN(C(=O)c4ccoc4)CC3)[nH]c2c1 | 24.8
Cc1nn(C)c(N(C)C)c1CNCc1ccc(Cn2cncn2)cc1 | -56.7
COc1cc(OC)cc(N2CCC(NC(=O)c3ccc[nH]3)CC2)c1 | 50.5
Cc1csc(C2(NC(=O)NCCN3CCOCC3)CCC2)n1 | 47.4
Cc1nc(C(Cc2ccsc2)NC(=O)CCN2CCOCC2)sc1C (centres undefined) | -11.95
O=C1CCNc2ncc(-c3ccccc3Cl)cc2CN1C1CC1 | 50.2
CC(C)c1nc2c(n1C)CCN(CC(=O)Nc1nncs1)C2 | -12.2

From ChEMBL document CHEMBL4513216, “Probing the Open Global Health Chemical Diversity Library for Multistage-Active Starting Points for Next-Generation Antimalarials” (ACS Infect Dis, 2020)
